Laboratory results taken from PubChem BioAssay (NCATS).
Values joined by “and” are separate entries in the source; they are usually repeats but may differ in a detail not shown here. Equal values may be shown once. Results filed as inconclusive are left out. Active and inactive are the calls of the source. The call rests on the fitted dose curve; in most records, active means well fitted curve in the direction sought with a large enough effect; inconclusive means small, poorly fitted or top-dose-only effect, or another doubt; inactive means no such curve, though single readings can be large; an effect the other way counts as inactive or inconclusive.

What was measured:
[1] = Viability qHTS for spleen associated tyrosine kinase inhibitor (SYKi) naive MV4-11 cells (AID 1963823); settings: MV4-11 AML viability, CellTiter-Glo luminescence, 72 h; series mostly up to 45 µM; further: nearly all actives have a fitted effect of over 40% in size
Method in brief: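 Luminescence from CellTiter-Glo, developed 10 min at room temperature, gave viability of MV4-11 cells never exposed to SYK inhibitor. Cells (500/well) had been incubated with compounds for 72 hr under standard culture conditions.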

[2] = Viability qHTS for spleen associated tyrosine kinase inhibitor (SYKi) drug resistant MV4-11 cells (AID 1963824); settings: SYKi-resistant MV4-11 viability, CellTiter-Glo, 72 h; series mostly up to 45 µM; further: nearly all actives have a fitted effect of over 35% in size
Method in brief: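 SYK-inhibitor-resistant MV4-11 AML cells were seeded at 500 per well onto compound and cultured 72 hours (37 °C, 5% CO2). CellTiter-Glo was then added, and after 10 min at room temperature, luminescence gave viability.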

[3] = Quantitative highthroughput screen to assess conditional lethalithy of NOMO1 cells grown in RPMI1640 with untreated serum (RPMI+s) (AID 1963876); settings: NOMO1 AML cells in RPMI+serum, CellTiter-Glo viability, 48 h; series mostly up to 45.8 µM; further: nearly all actives have a fitted effect of over 35% in size;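 on Viability: 100% = DMSO wells and 0% = empty wells without cells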
Method in brief: (§1)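 Each medium arm—HPLM with 10% dialyzed FBS, or RPMI1640 with 5 mM glucose and 10% untreated or dialyzed FBS—was screened against an 11-point, 3-fold compound titration for 48 h at 37 °C, with CellTiter-Glo luminescence as endpoint.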

[4] = Quantitative highthroughput screen to assess conditional lethalithy of NOMO1 cells grown in RPMI1640 with dialyzed fetal bovine serum (RPMI+ds) (AID 1963877); settings: NOMO1 in RPMI+dialyzed FBS viability, ATP luminescence, 48 h; series mostly up to 45.8 µM; further: nearly all actives have a fitted effect of over 30% in size;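 on Viability: 100% = DMSO control wells and 0% = empty wells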
Method in brief: as §1

[5] = Quantitative highthroughput screen to assess conditional lethalithy of NOMO1 cells grown in Human Plasma-Like Medium with dialyzed fetal bovine serum (HPLM+ds) (AID 1963878); settings: NOMO1 AML cells in HPLM+ds, CellTiter-Glo viability, 48 h; series mostly up to 45.8 µM; further: nearly all actives have a fitted effect of over 35% in size;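 on Viability: 100% = DMSO wells and 0% = empty wells on each plate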
Method in brief: as §1

[6] = Quantitative highthroughput screen to assess conditional lethalithy of P12 Ichikawa cells grown in Human Plasma-Like Medium with dialyzed fetal bovine serum (HPLM+ds) (AID 1963879); settings: ATP luminescence, 48 h; Potency: viability; series mostly up to 45.8 µM; further: nearly all actives have a fitted effect of over 35% in size
Method in brief: as §1

[7] = Quantitative highthroughput screen to assess conditional lethalithy of P12 Ichikawa cells grown in RPMI1640 with dialyzed fetal bovine serum (RPMI+ds) (AID 1963880); settings: ATP luminescence, 48 h; Potency: P12-Ichikawa viability; series mostly up to 45.8 µM; further: nearly all actives have a fitted effect of over 35% in size;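 on Viability: 100% = DMSO wells and 0% = empty wells on each plate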
Method in brief: as §1

[8] = Quantitative highthroughput screen to assess conditional lethalithy of P12 Ichikawa cells grown in RPMI1640 with untreated serum (RPMI+s) (AID 1963881); settings: ATP luminescence, 48 h; Potency: viability; series mostly up to 45.8 µM; further: nearly all actives have a fitted effect of over 35% in size;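 on Viability: 100% = DMSO wells and 0% = empty wells without cells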
Method in brief: as §1

[9] = Quantitative highthroughput screen to assess conditional lethalithy of SEM cells grown in Human Plasma-Like Medium with dialyzed fetal bovine serum (HPLM+ds) (AID 1963882); settings: SEM B-ALL cells in HPLM+ds, CellTiter-Glo viability, 48 h; series mostly up to 45.8 µM; further: nearly all actives have a fitted effect of over 35% in size
Method in brief: as §1

[10] = Quantitative highthroughput screen to assess conditional lethalithy of SEM cells grown in RPMI1640 with unreated serum (RPMI+s) (AID 1963883); settings: SEM B-ALL cells, CellTiter-Glo viability, 48 h; series mostly up to 45.8 µM; further: nearly all actives have a fitted effect of over 35% in size;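 on Viability: 100% = DMSO wells and 0% = empty wells without cells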
Method in brief: as §1

[11] = Quantitative highthroughput screen to assess conditional lethalithy of SEM cells grown in RPMI1640 with dialyzed fetal bovine serum (RPMI+ds) (AID 1963884); settings: SEM B-ALL cells, RPMI+dialyzed FBS, CellTiter-Glo viability, 48 h; series mostly up to 45.8 µM; further: nearly all actives have a fitted effect of over 35% in size;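 on Viability: 100% = DMSO control wells and 0% = empty wells without cells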
Method in brief: as §1

[12] = Cellular viability qHTS for adrenocortical cancer (ACC) cell line SW-13 (AID 1963989); settings: SW-13 ACC cells viability, CellTiter-Glo, 48 h; activity (max response): stronger effect = lower value; further: nearly all actives have a fitted effect of over 65% in size;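 on activity (max response): cells grown in serum-free medium with ITS supplement; on the % scale 0 is the no-effect control and ±100 the full control effect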
Method in brief: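 Compound titrations (up to 46 uM final, in DMSO) were applied to SW-13 cells for 48 h at 37C/5% CO2. Reading used CellTiter-Glo after 20 min at room temperature; fitted curves yielded IC50 and efficacy.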

[13] = Cellular viability qHTS for adrenocortical cancer (ACC) cell line NCI-H295R (AID 1963990); settings: CellTiter-Glo ATP luminescence, 48 h; series mostly up to 46.1 µM; further: nearly all actives have a fitted effect of over 60% in size
Method in brief: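 Readout: CellTiter-Glo luminescence, 20 min RT. Exposure: 48 h, 37C/5% CO2. Cells: NCI-H295R, ITS-DMEM serum-free. Range: up to 46 uM. Analysis: 4PL fit, IC50 plus efficacy.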
Potency means the concentration at half of the fitted maximal effect.

CC(C)(C#N)c1cc(Cn2cncn2)cc(C(C)(C)C#N)c1
inactive: Potency [1] | Potency [2] | Potency [3] | Potency [4] | Potency [5] | Potency [6] | Potency [7] | Potency [8] | Potency [9] | Potency [10] | Potency [11] | activity (max response) [12] 5.22% | Potency [13]

CN(C)Cc1c(C(=O)NCCOc2ccc(C(=O)NO)cc2)oc2ccccc12
active: Potency [1] 326 nM and 296 nM | Potency [2] 259 nM and 235 nM | Potency [3] 4.18 µM | Potency [4] 4.18 µM | Potency [5] 4.18 µM | Potency [6] 2.35 µM | Potency [7] 2.96 µM | Potency [8] 2.09 µM | Potency [9] 1.18 µM | Potency [10] 1.32 µM | Potency [11] 1.48 µM | Potency [12] 1.26 µM | Potency [13] 0.794 µM

O=C(Nc1cc(C(F)(F)F)cc(C(F)(F)F)c1)c1cc(Cl)ccc1O
active: Potency [1] 651 nM and 934 nM | Potency [2] 517 nM and 662 nM | Potency [3] 3.32 µM | Potency [4] 2.96 µM | Potency [5] 2.96 µM | Potency [6] 3.72 µM | Potency [7] 3.32 µM | Potency [8] 2.96 µM | Potency [9] 4.18 µM | Potency [10] 2.96 µM | Potency [11] 4.18 µM | Potency [12] 0.355 µM | Potency [13] 1.12 µM

O=C(NCc1ccccc1)c1csc(Nc2ccncn2)n1
active: Potency [1] 4.68 µM | Potency [2] 4.17 µM and 20.6 µM | Potency [3] 3.32 µM | Potency [4] 3.72 µM | Potency [5] 2.35 µM | Potency [6] 6.62 µM | Potency [7] 3.72 µM | Potency [8] 3.32 µM | Potency [9] 1.66 µM | Potency [10] 0.833 µM | Potency [11] 1.66 µM | Potency [13] 31.6 µM
